Laboratory results as given in PubChem BioAssay AID485297 (National Center for Advancing Translational Sciences (NCATS), 2010).
Out of some 320,000 compounds screened, about 9,100 (2.8%) were called active. Where a call stands in place of a potency, no number is given. About 3% were inconclusive and are not listed. The call rests on the fitted dose curve; in most records, active means well fitted activation curve with a large enough effect; inconclusive means small, poorly fitted or top-dose-only effect; inactive means no such curve, though single readings can be large or run the other way. Many of the other results were omitted from the sample, so actives are more common in it than they were.

test: qHTS Assay for Rab9 Promoter Activators; conditions: Huh7 Rab9 promoter-luciferase reporter, luminescence, 24 h; series mostly up to 9.22 µM; further: nearly all actives have a fitted effect of over 60% in size
Summary of the method: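 Cell-based reporter: Huh7 stable for Rab9 promoter-driven luciferase, plated in reduced-serum medium with 10% FBS at 1500 cells/well, compound-treated 24 h at 37 °C, luminescence read after 10 min reagent.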
Potency means the concentration at half of the fitted maximal effect.

SMILES	Potency
O=C(Nc1ccc2c(c1)CCC2)c1ccc(Br)s1	1120 nM (active)
CC(=O)Nc1ccccc1C(=O)C(=O)Nc1ccc(F)cc1	2510 nM (active)
O=C(CNC(=O)C(c1ccccc1)c1ccccc1)N/N=C\c1ccc2c(c1)OCO2	inactive
Cc1cccc(NC(=O)c2ccccc2NC(=O)C(C)(C)C)n1	inactive
O=C1c2cccc(OCC(=O)N3N=C(c4cccs4)CC3c3ccc(F)cc3)c2CCN1Cc1ccccc1 (stereo unspecified)	inactive
O=C(OCC(=O)N1CCc2ccccc21)C1CCCN1S(=O)(=O)c1ccc(Cl)cc1 (stereo unspecified)	inactive
CCc1ccccc1OCC(=O)Nc1ccc(C)c(S(=O)(=O)N2CCCCCC2)c1	inactive
Cc1ccc(C(=O)Nc2cccc3ncccc23)cc1[N+](=O)[O-]	inactive
O=C(Cn1c(-c2cncs2)nc2ccccc21)NC1CCCC1	inactive
CC1CCCCC1NC(=O)NC(=O)COC(=O)C1=NN(c2ccccc2)C(=O)CC1 (stereo unspecified)	inactive
CC1CCN(C(=O)c2ccccc2NC(=O)Cc2ccccc2)CC1	inactive
CN(Cc1ccccc1)C(=O)CSc1nc2ccccc2[nH]1	inactive
O=C(O)c1cccc(NC(=S)N/N=C/c2c[nH]c3ccccc23)c1	3550 nM (active)
COc1ccc(C(=O)CSc2nnnn2C)c(OC)c1	inactive
COC(=O)CSc1nc(C)c2ccc(OC)cc2n1	inactive
CC(=O)Nc1ccc(S(=O)(=O)NC(C)C(=O)OCCOc2ccc(F)cc2)cc1 (stereo unspecified)	inactive
Cc1ccc(NC(=O)C(c2ccccc2)N2CCN(C(=O)c3ccco3)CC2)cc1 (stereo unspecified)	inactive
Cc1ccc(S(=O)(=O)N(C)CC(=O)NCC(c2ccc(F)cc2)N2CCOCC2)cc1 (stereo unspecified)	inactive
C(=N/Nc1cc(N2CCOCC2)nc(N2CCOCC2)n1)/c1ccccc1	inactive
Cc1ccc(-c2nnc(-n3nnc4ccccc43)c3ccccc23)cc1	inactive
Cn1nc(C(=O)OCC(=O)N(Cc2ccccc2)C(C)(C)C)c2ccccc2c1=O	inactive
COc1cc([C@H](Cc2ccccc2)NC(C)=O)oc(=O)c1	inactive

SMILES	Potency
Cc1ccc(C(=O)Nc2ncccc2C)cc1S(=O)(=O)N1CCOCC1	inactive
COc1ccc2oc(-c3cccc(NC(=O)CSc4ccc(Cl)cc4)c3)nc2c1	3550 nM (active)
CCc1nnc(NC(=O)c2cc(S(=O)(=O)N3CCCCC3)ccc2C)s1	inactive
COc1cccc(-c2ccc3c(c2)S(=O)(=O)c2cccc(C(=O)O)c2C3=O)c1OC	inactive
O=C(/C=C/c1ccc2c(c1)OCO2)NCc1cn2cc(Cl)ccc2n1	inactive
O=C(c1cn(-c2ccccc2)nc1-c1cccnc1)N1CCN(S(=O)(=O)c2ccccc2F)CC1	inactive
COc1ccc(CNC(=O)COC(=O)c2c(C)nn(-c3ccccc3)c2C)cc1OC	inactive
C[C@H](NC(=O)c1ccccc1Cl)C(=O)OCC(=O)N1CCN(c2ccccc2)CC1	inactive
O=c1ccc2c(-c3ccccc3S(=O)(=O)O)c3ccc(O)c(O)c3oc-2c1O	inactive
Nc1c(C(=O)Nc2ccc3c(c2)OCCO3)nnn1Cc1ccccc1	1260 nM (active)
COc1ccc(-c2cc(C(=O)NCCCn3ccnc3)no2)cc1	inactive
CC(C)CNC(=O)c1cc(-c2ccc(Br)cc2)on1	3550 nM (active)
O=c1cc(Cn2nnc(-c3ccc(Cl)cc3)n2)nc2sccn12	inactive
COc1cc(SC)ccc1C(=O)NCCOc1ccccc1Cl	3980 nM (active)
COc1ccc2cc(C(=O)O)n(CC(=O)c3ccccc3)c2c1	inactive
O=C(Nc1ncccc1O)c1ccc(S(=O)(=O)N2CCCCCC2)cc1	inactive
CCc1ccc(OCC(=O)OCC(=O)c2c(N)n(C)c(=O)n(C)c2=O)cc1	inactive
Cc1ccc(-c2noc(CSc3nnc(-c4ccncc4)n3-c3ccc(F)cc3)n2)cc1	inactive
COc1ccc(OC)c(NC(=O)c2sc3nc(C)cc(C)c3c2N)c1	inactive
COc1cccc(CNC(=O)COC(=O)CN2C(=O)NC3(CCCCC3C)C2=O)c1 (stereo unspecified)	inactive
O=C1C=C(c2cccc(Br)c2)C[C@@H](c2ccc(F)cc2)C1	inactive
CC(C)(C)C(=O)CSc1ccc(S(=O)(=O)N2CCCC2)cn1	inactive

SMILES	Potency
CC(C)Cc1nnc(NC(=O)CCc2ccccc2)s1	inactive
COC(=O)Cc1ccc(OC(=O)C2CCN(S(=O)(=O)c3ccc(OC)c(OC)c3)CC2)cc1	inactive
O=C(Nc1nc(-c2ccc(-c3ccccc3)cc2)cs1)c1cnccn1	inactive
O=C(c1ccco1)N1CCN(C(=O)c2cc(-c3ccccc3F)no2)CC1	inactive
Cc1ccc(Nc2nnc(SCC(=O)c3cc4ccccc4o3)s2)cc1C	inactive
Cn1c(SCC(=O)Nc2ccc(N3CCOCC3)cc2)nnc1C(F)(F)F	inactive
CCCCC(CC)C(=O)Nc1ccc(Cl)cn1 (stereo unspecified)	inactive
COc1ccc(C(=O)Nc2nc(-c3ccc(S(=O)(=O)N4CCOCC4)cc3)cs2)cc1	inactive
Cc1ccc(NC(=O)Cc2nc(COC(=O)C(C)NS(=O)(=O)c3ccc(C)cc3)cs2)cc1 (stereo unspecified)	inactive
COc1ccc(-c2cc(C(=O)N3CCN(c4ccc(F)cc4)CC3)no2)cc1	inactive
CN(C)c1nc(=Nc2cccc(Cl)c2)ss1	inactive
O=C(NCC1CCCO1)c1cc2c(s1)CCCC2 (stereo unspecified)	2510 nM (active)
O=C(Nc1ccc([N+](=O)[O-])cc1)OCCc1ccccn1	3550 nM (active)
CCCC(NCC(=O)Nc1ccccc1C(=O)NC1CC1)c1ccccc1 (stereo unspecified)	inactive
CC(C)C(=O)OCC(=O)Nc1ccc2c(c1)CCC2	inactive
Cc1ccc(NC(=O)CCC(=O)N2CCC(c3ccccc3)=N2)cc1S(=O)(=O)N1CCCCC1	inactive
Cc1ccc(C)c(OCC(=O)NNC(=O)C2CCC2)c1	inactive
CC(C)COC(=O)c1ccc(NC(=O)C2C3C=CC(C3)C2C(=O)O)cc1 (stereo unspecified)	2240 nM (active)
CN1CCN(C(=O)c2cnn(-c3ccccc3)c2NC(=O)c2ccc([N+](=O)[O-])cc2)CC1	inactive
CCn1c(SCC(=O)Nc2nc3ccc(OC)cc3s2)nnc1-c1ccoc1C	inactive
Cc1occc1C(=O)Nc1nnc(-c2ccncc2)s1	inactive
CCN1CCC(=NNC(=O)c2ccc(C)c([N+](=O)[O-])c2)CC1	inactive

SMILES	Potency
CC(=O)c1sc(NC(=O)c2ccc(C)cc2)nc1C	1780 nM (active)
COc1ccc2nc(NC(=O)NC3CCCCC3)sc2c1	2000 nM (active)
CCn1nnnc1SCC(=O)Nc1ccc(N(C)C)cc1	inactive
CCC(C)NC(=O)CCCc1ccccc1 (stereo unspecified)	inactive
CC(C)CNC(=O)CC(NCC(C)C)C(=O)O (stereo unspecified)	inactive
O=C(CSc1ccccc1)Nc1cccc(S(=O)(=O)N2CCCCC2)c1	inactive
Nc1[nH][nH]c(=O)c1N=Nc1ccc2c(c1)OCO2	3550 nM (active)
C=CCn1c(C)cc(C(=O)CN2C(=O)c3ccccc3C2=O)c1C	355 nM (active)
C=CCn1c(=NC(=O)c2ccc(S(=O)(=O)N3CCCC3)cc2)sc2cc(NC(C)=O)ccc21	inactive
C=CCn1c(CCNC(=O)c2cccs2)n[nH]c1=S	inactive
O=C(Nc1cccc2cccnc12)c1cccc(Cl)c1	inactive
Nc1ccc(Nc2cc(O)c3ncccc3c2)cc1	inactive
CN(Cc1cccs1)C(=O)CN1C(=O)c2ccccc2S1(=O)=O	inactive
Cc1ccc(-c2csc(NC(=O)c3cccs3)n2)cc1	3550 nM (active)
Cc1ccc(NC(=O)O/N=C/c2cccc([N+](=O)[O-])c2)cc1	inactive
Cc1ccc(O)c(NC(=O)c2cc(-c3ccco3)on2)c1	inactive
Cc1ccc(NC(=O)Cn2nnc(C(=O)NCc3ccco3)c2N)c(C)c1	inactive
Cc1nn(CC(=O)Nc2nc3ccccc3s2)c(C)c1[N+](=O)[O-]	inactive
Cc1cccc(Nc2nc(-c3ccccc3)cs2)n1	3980 nM (active)
C/C(=N\NC(=O)C(N)=O)c1ccc2c(c1)OCCO2	inactive
CCN1/C(=C/C(=S)Nc2ccccc2)Sc2ccccc21	2820 nM (active)
CC(C)OC(=O)c1sc2nc3c(cc2c1N)C(=O)CCC3	3550 nM (active)

SMILES	Potency
CN(C)c1ccc(-c2nnc(-c3cccnc3)o2)cc1	1580 nM (active)
CCC(=O)c1c[nH]c(C(=O)NCC2CCCO2)c1 (stereo unspecified)	inactive
COc1ccc(C)cc1NC(=O)CCCN1C(=O)NC(C)(C)C1=O	inactive
Cc1cc(C)nc(NC(=O)/C=C/c2ccc(Cl)cc2)n1	inactive
Cc1cc(NC(=O)COc2ccc([N+](=O)[O-])cc2)no1	inactive
CC1CCCCC12NC(=O)N(CC(=O)Nc1ccc(S(=O)(=O)Nc3ncccn3)cc1)C2=O (stereo unspecified)	inactive
CN(CC(=O)Nc1c(Cl)cccc1Cl)C(=O)CC1OC(=O)c2ccccc21 (stereo unspecified)	inactive
CCc1noc(C)c1C(=O)N1CCN(S(=O)(=O)c2cccc(C(F)(F)F)c2)CC1	inactive
Cc1nc2ccc(NC(=O)C3CCCCC3)cc2s1	inactive
C=C(C)C1CC=C(C)/C(=N\NC(=O)CNc2ccccc2OC)C1 (stereo unspecified)	inactive
CC(=O)c1ccc(S(=O)(=O)NCCC(=O)N2CCN(c3ccccn3)CC2)cc1	inactive
Nc1c(-c2cccc(Cl)c2)cnn1-c1cccc([N+](=O)[O-])c1	inactive
COc1ccc2nc(NC(=O)c3ccc(Br)s3)sc2c1	2240 nM (active)
Cc1ccc(NC(=O)NC(=O)c2ccccc2)cc1F	398 nM (active)
Cn1c(-c2ccc(F)cc2)cc2onc(-c3ccccc3Cl)c2c1=O	891 nM (active)
COc1ccc(/C(C)=N/NC(=O)c2ccc3nc[nH]c3c2)cc1	inactive
Cc1ccnc(NC(=O)CCCOc2ccccc2)c1	inactive
Cc1nn(Cc2ccc(Cl)cc2)c(Cl)c1/C=N/NC(=O)c1cccnc1	inactive
